TRHR enhancer-1 = TRH receptor (human) allosteric enhancement; P34981; TRHR cells, fluo-8 calcium fluorescence, EC20 TRH enhancement; enhancement, % at 2 µM; hit rate 0.66% among 360,000; AID 493056; in the data active means enhancement above about 30%; further: 0% is about no effect
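Enhancer read-out: after compound pinning and an initial kinetic agonist-mode read, an EC20 of TRH (10 nM final) was injected and fluo-8 calcium signal (Ex 480/Em 530) followed at 1 s/cycle for 100 cycles in TRHR-expressing cells.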
TRPML1 ag = activates the human TRPML1 channel; Q9GZU1; TRPML1-expressing cells, Ca2+ dye fluorescence, FDSS; activation, % (concentration not given with the values); hit rate 0.12% among 410,000; in the data active means activation above about 50%; inconclusive means mostly about 30% to 49%; further: 0% is about no effect
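Kinetic FDSS Ca2+ read in Tet-induced TRPML1-DL cells (ABD Ca8 dye plus quencher, 45-90 min RT loading): baseline, then compound, then 110 s agonist window; EC80 agonist 54-4 at 4uM final added afterwards for a 110 s antagonist window.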
TRPV1 agonist = human TRPV1 agonism | activation, % at 8.33 µM | AID 540275 | TRPV1-expressing cells, Fluo-8 calcium influx, agonist mode | hit rate 0.19% among 320,000; in the data active means activation above about 80%; inconclusive means between about 30% and that limit; further: 0% is about no effect
Target sequence (Q8NER1 whole entry, looked up): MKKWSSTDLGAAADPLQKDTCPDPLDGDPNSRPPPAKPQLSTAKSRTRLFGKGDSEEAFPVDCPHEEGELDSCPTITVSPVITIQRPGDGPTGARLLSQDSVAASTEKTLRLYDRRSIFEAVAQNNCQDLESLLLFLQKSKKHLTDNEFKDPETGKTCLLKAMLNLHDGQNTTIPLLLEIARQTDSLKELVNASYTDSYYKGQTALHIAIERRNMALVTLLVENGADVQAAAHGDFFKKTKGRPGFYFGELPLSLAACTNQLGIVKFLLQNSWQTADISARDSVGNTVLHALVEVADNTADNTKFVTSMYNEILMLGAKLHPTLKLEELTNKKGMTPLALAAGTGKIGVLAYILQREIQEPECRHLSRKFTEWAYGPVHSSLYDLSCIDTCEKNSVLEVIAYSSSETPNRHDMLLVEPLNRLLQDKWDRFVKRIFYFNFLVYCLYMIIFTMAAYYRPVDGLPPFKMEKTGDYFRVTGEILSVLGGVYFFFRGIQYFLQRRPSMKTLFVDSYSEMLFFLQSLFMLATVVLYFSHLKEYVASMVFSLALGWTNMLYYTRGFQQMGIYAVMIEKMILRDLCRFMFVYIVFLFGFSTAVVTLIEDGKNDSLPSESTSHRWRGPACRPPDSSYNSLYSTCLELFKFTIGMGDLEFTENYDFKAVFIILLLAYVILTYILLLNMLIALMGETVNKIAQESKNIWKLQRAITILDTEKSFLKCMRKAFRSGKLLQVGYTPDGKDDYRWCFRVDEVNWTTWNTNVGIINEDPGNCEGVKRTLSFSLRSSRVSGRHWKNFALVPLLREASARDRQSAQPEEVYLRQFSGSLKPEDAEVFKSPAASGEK
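Fluo-8 calcium influx in TRPV1-expressing cells, kinetic read (ex 480/em 520 nm). Compound added and read 3 min for agonist activity, followed by capsaicin at EC20 final and 2 min further read for enhancement.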
TRHR agonist-1 = agonists of human TRH receptor | P34981 | TRHR cells, calcium flux fluo-8, FDSS agonist mode | activation, % at 2 µM | hit rate 0.18% among 360,000; in the data active means activation above about 30%; further: 0% is about no effect
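Agonist-mode FDSS calcium read (Ex 480/Em 530, 1 s cycles) in 1536-well TRHR cells with fluo-8 dye, after 10-cycle baseline and 23 nL compound addition; TRH at EC20 (10 nM final) added afterwards for the enhancer phase.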
TRPML1 inh = inhibitors of human TRPML1 channel; TRPML1-inducible cells, Ca2+ dye fluorescence, FDSS; active compounds read low; inhibition of EC80 agonist-evoked calcium signal; activity change, negative = inhibition, % (no concentration beside the values); hit rate 0.02% among 390,000; in the data active means activity change below about -50%; inconclusive means between about -30% and that limit;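 further: stimulus is agonist 54-4 at its EC80 concentration; on the % scale 0 is the no-effect control and ±100 the full control effect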
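Calcium fluorescence in TRPML1-DL cells induced overnight with Tet: a 110 s read after compound pin addition, then a 110 s antagonist read after challenge with 54-4 at 4 uM final (EC80).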
TRPV1 PAM = human TRPV1 potentiation; Q8NER1; potentiation, % at 8.33 µM; TRPV1-expressing cells, Fluo-8 calcium influx, capsaicin EC20 potentiation; AID 540277; hit rate 0.02% among 320,000; in the data active means potentiation above about 80%; inconclusive means between about 30% and that limit; further: 0% is about no effect
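TRPV1-expressing cells were cultured overnight at 35.5C and loaded with Fluo-8 calcium dye for 40 to 90 min at room temperature. After a 10 s baseline, compound was added and calcium influx was read kinetically for 3 min (ex 480/em 520 nm).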
TRHR enhancer-2 = confirmation of human TRH receptor allosteric enhancers; activity change, negative = inhibition, % at 46.1 µM; AID 493076; TRH receptor cell assay, enhancer confirmation qHTS; 970 tested, under 10 active; shares compounds with TRHR enhancer-1;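 further: compound effect scored on response to added TRH at EC20 of 10 nM; 0% is about no effect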
TRHR agonist-2 = human TRH receptor agonism confirmation; TRHR-expressing cells, agonist activation read-out; Potency, µM (doses to about 46.1 µM), for inactives: at the top dose activation, hits mostly activators; shares compounds with TRHR enhancer-1; hit rate 8% among 970; further: potency means the concentration at half of the fitted maximal effect; 0% is about no effect; nearly all actives have a fitted effect of over 75% in size
* marks the source's active call; other numbers are inactive results; ? = inconclusive; . = not tested or not shown. A selection: hits, their analogues and other compounds. The true share with any hit is near 0.99%. Unless noted, the call rests on the fitted dose curve; in most records, active means well fitted curve in the direction sought with a large enough effect; inconclusive means small, poorly fitted or top-dose-only effect, or another doubt; inactive means no such curve, though single readings can be large; an effect the other way counts as inactive or inconclusive.

SMILES	TRHR enhancer-1	TRPML1 ag	TRPV1 agonist	TRHR agonist-1	TRPML1 inh	TRPV1 PAM	TRHR enhancer-2	TRHR agonist-2
Cc1[nH]n(-c2ccccc2)c(=O)c1C=NC1CCCCC1	43.9*	0.0	8.2	-0.4	-1.8	-7.2	-2.5	1.4%
CN1CCS/C1=C/C=C1\SC(=S)N(CC(=O)O)C1=O	-3.2	12.1	17.4	26.7	21.9	-14.5	3.7	20.6µM*
COc1ccc2c(C)c(C(=O)N3CCN(Cc4ccccc4)CC3)oc2c1	70.2*	-0.3	24.8	0.1	-10.1	-3.5	?	-0.4%
CS(=O)(=O)Nc1cccc(-c2cc(F)c(S(=O)(=O)N3CCN(S(=O)(=O)c4ccc5c(c4)OCCO5)CC3)cc2F)c1	1.9	.	.	-0.3	.	.	.	.
Cc1oc(-c2ccccc2)nc1C(=O)OCC(=O)NC(=O)NCC(C)C	48.6*	0.5	1.6	0.2	1.8	-2.4	-4.4	-0.7%
CC(C)[C@H](NC(=O)c1c(F)cccc1F)C(=O)OCC(=O)NC(=O)NC1CCCC1	55.4*	1.0	4.6	-0.5	-8.3	4.5	-3.2	-0.3%
CCOC(=O)C1CCN(C(=O)c2cc3cc(Br)ccc3oc2=O)CC1	-3.7	-0.4	-0.8	-0.2	15.4	-7.2	.	.
Cc1cc2c(NC(=O)CCCC(=O)O)cccc2nn1	-0.7	-0.2	-1.8	0.2	5.6	-19.6	.	.
C=C(/C=C/c1ccc(N(C)C)cc1)c1nc2ccccc2s1	.	18.9	.	.	.	.	.	.
CC(=O)Oc1ccc(-c2cccc(C(=O)NCCO)c2)cc1	43.2*	-0.9	1.4	0.0	-5.0	-10.2	-1.9	-0.7%
O=C(COc1ccccc1C(=O)Nc1cccc([N+](=O)[O-])c1)Nc1ccc(Br)cc1	.	-0.1	.	.	.	.	.	.
Cc1ccc(NC(=O)[C@@H]2CCC(=O)N2C2OC(=O)c3ccccc32)cc1Cl (stereo not given in full)	67.9*	.	-3.8	0.2	.	-11.0	-4.8	7.4%
CCCOc1ccc(C(=O)NNC(=S)NC(C)=O)cc1	-1.8	1.5	-1.1	0.5	5.2	16.0	.	.
O=c1[nH]/c(=C/c2ccc3c(c2)OCO3)c(=O)[nH]/c1=C/c1ccc2c(c1)OCO2	.	0.6	.	.	.	.	.	.
O=C(Nc1ccccc1)Nc1nc(Nc2cc(F)cc(F)c2)nc(NC2CCCC2)n1	0.9	.	.	-0.4	.	.	.	.
Oc1ccc(C(c2nnnn2C2CCCC2)N2CCc3ccccc3C2)cc1 (stereo not given)	0.7	0.3	29.7	44.6*	-0.7	-4.8	-12.5	0.7%
CCCCN1CC[C@H]2C=CC[C@@H](C(=O)NC3CCCCC3)[C@H]2C1=O	.	-0.5	.	.	.	.	.	.
Cc1ccccc1NC(=S)N(CCN(C)C)C(C)c1cccnc1 (stereo not given)	43.1*	-0.3	-0.2	0.1	3.9	5.5	-8.7	-0.7%
O=C(Nc1ccc(Cl)cc1Cl)[C@@H]1CC=C[C@@H]2CCN(C3CC3)C(=O)[C@@H]21	.	-0.4	.	.	.	.	.	.
O=C(N/N=C/c1c(O)n(-c2ccc(Cl)cn2)c(=O)c2ccccc12)c1ccncc1	6.3	11.0	29.9	38.2*	0.3	-11.9	11.3	20.6µM*
CCOC(=O)c1[nH]c2ccc(C)cc2c1NC(=O)CN1CCCCC1	-4.0	0.4	?	-0.1	1.7	5.1	.	.
CC(C)NS(=O)(=O)c1cc(C(F)(F)F)ccc1/C=C/C(=O)O	.	-0.5	.	.	.	.	.	.
COc1ccc(CN(C(=O)c2snc(C(N)=O)c2N)C(C(=O)NC2CCCC2)c2ccc(OC)cc2)cc1 (stereo not given)	6.8	-0.3	4.1	-0.7	-19.6	5.1	.	.
O=C(C[N+]12CCCc3cccc(c31)CCC2)c1ccc2ccccc2c1	.	0.4	.	.	.	.	.	.
Cc1ccc(C)c(C2=CSC3=NCCN23)c1	67.6*	-0.8	-2.3	-2.1	13.5	7.6	-3.7	0.8%
SMILES	TRHR enhancer-1	TRPML1 ag	TRPV1 agonist	TRHR agonist-1	TRPML1 inh	TRPV1 PAM	TRHR enhancer-2	TRHR agonist-2
COc1cc(OC)c(OC)cc1/C=C1\Oc2cc(OS(C)(=O)=O)ccc2C1=O	-0.8	23.8	22.1	37.6*	-10.9	-4.9	-9.8	?
CS(=O)(=O)N1CCN(c2ccc(NC(=S)NC(=O)c3cccs3)cc2)CC1	44.1*	0.5	1.2	-0.7	22.5	?	-5.3	-0.5%
CCNc1nc(NCC)n2c(SCC(=O)Nc3ccc(F)cc3)nnc2n1	1.0	0.0	0.7	0.0	11.9	9.8	.	.
Cc1c(C(=O)N/N=C/c2cccnc2)sc(=S)n1C	1.3	0.2	1.8	0.5	4.4	6.9	.	.
CCc1ccc(CN(C)CC(O)COc2cccc3ccccc23)cc1 (stereo not given)	42.3*	-0.4	2.4	-0.3	2.8	-8.3	?	0.8%
O=C(C[N+]12CN3CN(CN(C3)C1)C2)c1ccc(Cl)cc1	.	0.4	.	.	.	.	.	.
CCCCCCCCCCCCCCCC[n+]1ccc(/C=C/c2c(C)[nH]c3ccccc23)cc1	.	5.1	.	.	.	.	.	.
COc1ccc(OC)c(/C=C/c2nc3ccccc3[nH]c2=O)c1	-3.8	24.8	8.9	26.4	-7.9	22.1	4.9	18.4µM*
O=S(=O)(NCc1ccccc1F)NCc1ccccc1F	58.5*	-0.3	0.9	-1.0	-6.6	2.3	-5.8	0.2%
COc1cc(Cl)c(C)cc1N1C(=O)CN(Cc2ccccc2)C1=S	-5.9	3.9	?	90.6*	-1.5	-15.5	-3.8	-0.5%
CCCN1C(=O)/C(=C/c2ccc(N3CCOCC3)cc2)NC1=S	12.8	20.0	?	47.8*	-1.1	-1.7	?	16.4µM*
COc1ccc(CNc2ncnc3nc[nH]c23)cc1	.	0.3	.	.	.	.	.	.
Cc1cc(O)ccc1C1(c2ccc(O)cc2C)OC(=O)c2ccccc21	5.8	-0.1	1.6	0.4	21.9	14.9	.	.
CC(C)(C)n1ncc2c(=O)n(Cc3c(F)ccc(Cl)c3Cl)cnc21	.	2.3	.	.	6.3	.	.	.
CC(=O)Nc1ccc(N/C(N)=N/c2nc(C)cc(C)n2)cc1	-12.0	0.6	2.5	0.3	-1.5	3.6	.	.
O=C(CNC(=O)c1ccc2cc[nH]c2c1)OC(C(=O)Nc1cc(C(F)(F)F)ccc1Cl)c1ccccc1 (stereo not given)	-4.0	.	.	-1.9	.	.	.	.
Cc1ccc(-c2nnc(Nc3ccc(CC(N)=O)cc3)c3ccccc23)cc1S(N)(=O)=O	52.0*	1.5	-2.5	0.2	-2.4	-13.9	-4.5	3.1%
S=C(NCCc1c[nH]c2ccccc12)NC1CCCC1	-1.6	-0.8	?	0.7	5.7	-13.9	.	.
O=C(CSc1ccc(Br)cc1)N1CCN(C(=O)c2ccco2)CC1	59.7*	0.4	8.2	-0.7	-9.7	-0.9	-3.0	-0.2%

Assay outcomes: PubChem, National Center for Advancing Translational Sciences (NCATS)
